We go through 26 compounds from PubChem BioAssay AID761 (NMMLSC, 2007).

Each structure is given as a SMILES string. Out of some 190,000 compounds screened, about 400 (0.21%) were called active. Not shown: some 2% with an inconclusive outcome.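 Rule for the calls: active = percent activity GTP binding at least 20 points away from the 100% baseline, either down as inhibitor or up as activator; inconclusive = compound flagged as likely green fluorescent from well-wide comparison; inactive = the rest.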 Shown is part of a subset that was picked to be rich in actives.

For this assay, the target named is Cell division control protein 42 homolog (Homo sapiens) (UniProt P60953). Kind of assay: modulators of GTP binding to wildtype Cdc42, primary screen, biochemical, multiplex bead flow cytometry, Bodipy-GTP (AID 761).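 Note: median bead fluorescence of bound Bodipy-FL-GTP at 100 nM; 0% = excess unlabeled GTP control and 100% = no compound control; below 100% means less GTP binding so inhibitor and above means activator.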 The following applies: GST-Cdc42 beads, at 10 µM, actives lie on both sides. For orientation: Flow cytometry measures light scatter and fluorescence of single cells or particles in a stream.
Chain of Cell division control protein 42 homolog (Homo sapiens) (P60953 whole entry, looked up): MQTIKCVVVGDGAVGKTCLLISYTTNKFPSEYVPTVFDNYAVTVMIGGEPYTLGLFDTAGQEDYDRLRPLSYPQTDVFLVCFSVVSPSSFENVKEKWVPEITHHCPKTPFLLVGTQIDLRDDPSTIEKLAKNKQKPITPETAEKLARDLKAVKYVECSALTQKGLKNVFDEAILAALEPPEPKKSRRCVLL
Turning to `O=C(COC(=O)C1CCCCC1)Nc1ccc([N+](=O)[O-])cc1`, the percent activity (GTP binding) was 96% (inactive).

For the compound `COc1ccc(Cl)cc1NC(=O)NC(C)C(C)(C)C` (stereo unspecified), the percent activity (GTP binding) is 101% (inactive).

In the case of `COC(=O)c1ccc(-n2cnc3ccccc32)nc1`, the percent activity (GTP binding) is 95% (inactive).

As for `O=C(Cc1cccs1)Nc1nnc(C2CC2)s1`, the percent activity (GTP binding) was 99% (inactive).

Take `CCn1nc(C)c(CN2CCN(Cc3ccc(OC)c(C)c3C)C(CCO)C2)c1C` (stereo unspecified): the percent activity (GTP binding) was 97% (inactive).

In the case of `CC(C)NC(=S)NN=C1CCCCCCCCCCC1`, the percent activity (GTP binding) is 93% (inactive).

`CC(=O)Nc1ccc(NC(=O)CSc2nnc(COc3ccccc3C)n2CC2CCCO2)cc1` (stereo unspecified): the percent activity (GTP binding) was 99% (inactive).

Regarding `CCNC(=O)COc1cc(C)c(Br)c(C)c1`, the percent activity (GTP binding) is 105% (inactive).

As for `O=C(/C=C/c1ccc(Cl)cc1)Nc1ccc(S(=O)(=O)Nc2ncccn2)cc1`, the percent activity (GTP binding) is 98% (inactive).

With `C=CCN(CC=C)S(=O)(=O)c1ccc(C(=O)Nc2nc3c(s2)CCc2ccccc2-3)cc1`, the percent activity (GTP binding) was 138% [activator] (active).

Take `Nc1[nH]c(=S)nc2nc(-c3ccccc3)c(-c3ccccc3)nc12`: the percent activity (GTP binding) was 78% (active).

Consider `O=C(C1CCCO1)N1CCN(C(=S)NC2CC2)CC1` (stereo unspecified), for which the percent activity (GTP binding) was 98% (inactive).

On to `NC(=O)COc1ccc(NC(=O)c2ccccc2-c2ccccc2)cc1`, for which the percent activity (GTP binding) is 92% (inactive).

`COc1ccc(C)cc1NC(=O)CSc1nnc(CC(=O)Nc2ccccc2F)n1C`: the percent activity (GTP binding) is 101% (inactive).

For `COc1ccc(CN2CCCC(CNC(=O)c3ccc(F)cc3)C2)cc1OC` (stereo unspecified), the percent activity (GTP binding) is 97% (inactive).

As for `Cc1cccc2cc(CN(Cc3cccs3)C(c3nnnn3C3CCCC3)C(C)C)c(=O)[nH]c12` (stereo unspecified), the percent activity (GTP binding) was 72% (active).

With `Nc1nc(SCC(=O)N2CCN(S(=O)(=O)c3ccc(Cl)cc3)CC2)n[nH]1`, the percent activity (GTP binding) is 100% (inactive).

As for `CC1(C)C(c2cccs2)=[N+]([O-])C2(CCCCC2=O)N1O` (stereo unspecified), the percent activity (GTP binding) was 99% (inactive).

As for `Cc1cccc(C(=O)OC(C)CN2CCN(C)CC2)c1` (stereo unspecified), the percent activity (GTP binding) is 101% (inactive).

Regarding `O=C(CCl)N(Cc1cccc([N+](=O)[O-])c1)c1cccc(Cl)c1`, the percent activity (GTP binding) is 96% (inactive).

`CC(=O)Nc1ccc(S(=O)(=O)Nc2ccc(-c3ccc4nnc(C)n4n3)cc2)cc1`: the percent activity (GTP binding) is 89% (inactive).

As to `O=C(Nc1cccnc1)c1ccc(Cl)c([N+](=O)[O-])c1`, the percent activity (GTP binding) was 96% (inactive).

For `O=C(/C=C/c1ccccc1[N+](=O)[O-])OC1CCCCC1=O` (stereo unspecified), the percent activity (GTP binding) was 97% (inactive).

Turning to `CCCN(CCC)c1ccc(C(O)c2nnc(-c3ccccc3)o2)cc1` (stereo unspecified), the percent activity (GTP binding) was 95% (inactive).

In the case of `CCOC(=O)C(CC)/C(C)=N\NC(=O)c1cccc(C)c1` (stereo unspecified), the percent activity (GTP binding) is 92% (inactive).

With `CC(=O)NCCc1nc2cc(NC(=O)c3ccccc3)ccc2n1C`, the percent activity (GTP binding) was 102% (inactive).
